Only some compounds are listed: those with a hit (about 2.1% of all), similar ones and a draw of the others.
Sa ugtP lethal: kills S. aureus RN4220 lacking UgtP | S. aureus RN4220 ugtP deletion, OD600 growth, 16 h | growth inhibition, % (test concentration not listed) | 0.54% of 330,000 active | AID 1259309; in the data active = growth inhibition above about 68%;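 also: plate controls were untreated wells for no effect and antibiotic for full effect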
PrP 5UTR inh: inhibition of PrP 5' UTR reporter expression. cell-based PrP 5' UTR mRNA reporter, plate reader. inhibition, % (concentration not given with the values). 0.35% of 340,000 active. AID 488862; in the data active = inhibition above about 52%; also: 0 = median of the neutral control wells
CCHF vOTU inh: blocks the CCHF virus ovarian tumor domain protease; 0.55% of 370,000 active; CCHFV vOTU protease, Pep-AMC fluorescence; inhibition, % at 11.5 µM; in the data active = inhibition above about 30%; also: 0% = vehicle wells with enzyme and 100% = no enzyme wells
RN4220 kill: S. aureus RN4220 growth inhibition | OD600, 16 h | inhibition, % (concentration not given with the values) | 0.33% of 330,000 active; in the data active = inhibition above about 85%;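 also: plate controls were untreated cells for no effect and reference antibiotic for full effect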
PfHsp40 yeast: compounds rescuing yeast from Plasmodium falciparum HSP40 toxicity; growth rescue, % at 12.5 µM; 0.68% of 340,000 active; S. cerevisiae expressing PfHsp40, growth rescue, ATP luminescence; AID 504582; in the data active = growth rescue above about 28%, passing the limit was not always enough; inconclusive = no clear call, values can overlap the other calls;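 also: yeast W303a lacking pdr1 and pdr3 grown in galactose medium; growth measured after three days at 30 °C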
PrPC surface inh: inhibitors of human cell surface prion protein PrPC | inhibition, % at 13.8 µM | P04156 | 0.43% of 370,000 active | TR-FRET read-out | AID 720596; in the data active = inhibition above about 24%; also: 0% = median of the test wells and 100% = reference compound wells
* = called active by the depositor.

Screening COc1cc(OC)c(OC)cc1/C=N/n1c(-c2n[nH]c3c2CCC3)n[nH]c1=S returned PrP 5UTR inh -10.0, CCHF vOTU inh -12.7, PfHsp40 yeast 27.9* and PrPC surface inh 1.1.
CC(C)=CCc1c(O)ccc(C(=O)Cc2ccccc2)c1O was read as Sa ugtP lethal 21.4, PrP 5UTR inh -25.7, CCHF vOTU inh 10.4, RN4220 kill -3.1, PfHsp40 yeast 611.1* and PrPC surface inh 9.7.
Screening COc1ccc(Cl)cc1N1C(=O)CC(N2CCc3ccccc32)C1=O (stereo unspecified) returned Sa ugtP lethal 7.4, PrP 5UTR inh 3.4, CCHF vOTU inh 13.0, RN4220 kill 4.5, PfHsp40 yeast 42.9* and PrPC surface inh 11.1.
For CCCCCCCCNC(=O)/C(C#N)=C/c1ccccc1[N+](=O)[O-] the results were Sa ugtP lethal 91.1*, PrP 5UTR inh -5.3, CCHF vOTU inh 12.6, RN4220 kill 67.4, PfHsp40 yeast 354.5* and PrPC surface inh 2.3.
Screening O=C(Cc1ccccc1)NCC(=O)N/N=C/c1ccc([N+](=O)[O-])s1 returned PrP 5UTR inh -13.2, CCHF vOTU inh 30.6*, PfHsp40 yeast 0.2 and PrPC surface inh -49.9.
Screening O=C(Nc1ccccc1)NC1(C(=O)NCc2ccc3c(c2)OCO3)CCCCC1 returned Sa ugtP lethal 99.8*, PrP 5UTR inh 9.5, CCHF vOTU inh -4.9, RN4220 kill 9.1, PfHsp40 yeast 0.5 and PrPC surface inh -3.8.
COc1cc2c(cc1OC)C(=CC#N)NC(C)(C)C2 was read as Sa ugtP lethal 1.0 and RN4220 kill 3.6.
`CN(C)c1ccc(/C=C/C=C/c2sc3ccccc3[n+]2C)cc1` gave PrP 5UTR inh -27.9, CCHF vOTU inh -11.3, PfHsp40 yeast 126.0* and PrPC surface inh -52.4.
Oc1c(Br)cc(Br)cc1/C=N/NC(=S)N[C@H]1CC2C=CC1C2 (stereo partly specified) was read as PrP 5UTR inh -24.4, CCHF vOTU inh -1.8, PfHsp40 yeast 78.4* and PrPC surface inh 1.1.
Cc1[nH]c2ccccc2c1C=NNC(=O)c1cc(C(C)C)[nH]n1 was read as Sa ugtP lethal -0.7 and RN4220 kill 1.3.
`C=CCn1c(=O)c(C(=O)NCc2ccc(Cl)cc2)c(O)c2ccccc21` gave Sa ugtP lethal 50.5, PrP 5UTR inh -8.7, CCHF vOTU inh -1.7, RN4220 kill 10.7, PfHsp40 yeast 1.3 and PrPC surface inh 1.1.
For COc1ccc(/C=C/c2cc(-c3ccc(C)cc3)o[n+]2C)cc1 the results were Sa ugtP lethal 99.7*, PrP 5UTR inh -0.6, CCHF vOTU inh -0.7, RN4220 kill 96.0*, PfHsp40 yeast 1.0 and PrPC surface inh -3.6.
For O=c1c(-c2cccc3ccccc23)[n+]([O-])c2ccccc2n1O the results were Sa ugtP lethal 13.1, PrP 5UTR inh -9.0, CCHF vOTU inh 12.3, RN4220 kill 7.1, PfHsp40 yeast 80.6* and PrPC surface inh -2.2.
Nc1nc2c(nc(Br)n2C2OC3COP(=O)(O)OC3C2O)c(=O)[nH]1 (stereo unspecified) was read as Sa ugtP lethal 1.8 and RN4220 kill 5.3.
`CCn1c(SCC(=O)Nc2nc(-c3ccc(C)cc3)cs2)nnc1-c1ccccc1` gave Sa ugtP lethal 4.5, PrP 5UTR inh -5.0, CCHF vOTU inh 10.4, RN4220 kill -8.6, PfHsp40 yeast -0.5 and PrPC surface inh 4.6.
Screening Nc1nonc1C(=O)NCCN=Cc1cc(Cc2ccccc2)cc(Br)c1O returned Sa ugtP lethal 48.9, PrP 5UTR inh -21.0, RN4220 kill -8.5 and PfHsp40 yeast 701.6*.
O=S1(=O)NC[C@]23CC(c4ccc(F)cc4)C(CC21)O3 (stereo partly specified) was read as Sa ugtP lethal 0.5 and RN4220 kill 4.0.
For CN(C)[C@@H]1C(=O)C(C(N)=O)=C(O)[C@@]2(O)C(=O)C3=C(O)c4c(O)ccc(Cl)c4[C@@](C)(O)[C@H]3C[C@@H]12 the results were PrP 5UTR inh 1.1, CCHF vOTU inh 10.4, PfHsp40 yeast 1.3 and PrPC surface inh -7.2.
COc1ccc(C2C=CCN(C(=O)CC(C)(C)C)CC(=O)N2Cc2ccc(F)cc2)cc1 (stereo unspecified) was read as Sa ugtP lethal -4.9 and RN4220 kill 8.2.
`Cc1cccc(C(=O)NC(=S)Nc2ccc(Cc3ccncc3)cc2)c1` gave Sa ugtP lethal 78.5, PrP 5UTR inh -5.8, CCHF vOTU inh 11.9, RN4220 kill -0.6, PfHsp40 yeast 0.4 and PrPC surface inh -2.7.
Screening O=C(O)c1cccc2c1-c1ccc(Cl)cc1C2 returned Sa ugtP lethal -5.9, PrP 5UTR inh -2.1, CCHF vOTU inh -10.3, RN4220 kill 10.4, PfHsp40 yeast 44.3* and PrPC surface inh 8.2.
`CCOC(=O)c1c(-c2ccccc2)nc2ccc(C)cn12` gave Sa ugtP lethal -2.1, PrP 5UTR inh -59.9, CCHF vOTU inh -4.5, RN4220 kill 8.8, PfHsp40 yeast 206.6* and PrPC surface inh -5.8.
COc1ccc(C(NC(=O)CC(C)C)c2c(O)ccc3ccccc23)cc1 (stereo unspecified) was read as Sa ugtP lethal 10.9, PrP 5UTR inh 6.1, CCHF vOTU inh -5.2, RN4220 kill -0.2, PfHsp40 yeast 33.3* and PrPC surface inh 2.4.
COc1ccc(-c2nc3ccc(C)cn3c2Cc2cccc(F)c2)cc1OC was read as CCHF vOTU inh -4.3 and PrPC surface inh -9.4.
C=CCN1C(=O)C(Cc2ccc(F)cc2)SC1=NN=Cc1cccs1 (stereo unspecified) was read as Sa ugtP lethal 11.1 and RN4220 kill -1.6.
`CCN1CCN(C=Nc2nc3c(s2)CCCC3)CC1` gave Sa ugtP lethal 0.8 and RN4220 kill 5.8.
Nc1ccc(N2CCOCC2)c2nonc12 was read as Sa ugtP lethal 8.1, PrP 5UTR inh -22.1, CCHF vOTU inh 108.7*, RN4220 kill 5.2, PfHsp40 yeast 10.2 and PrPC surface inh -18.1.
Cc1cc(C=C2C(=O)NC(=O)N(c3ccc(F)cc3)C2=O)c(C)n1-c1ccc(C(=O)O)cc1 was read as Sa ugtP lethal -6.5 and RN4220 kill 1.6.
Screening O=c1c2ccccc2nc(COc2ccccc2)n1/N=C/c1ccc(O)cc1O returned PrP 5UTR inh -1.8, CCHF vOTU inh 23.4, PfHsp40 yeast 52.3* and PrPC surface inh 3.6.
For COc1ccccc1C(=O)ON=C1CCCc2c1ccc(OC)c2[N+](=O)[O-] the results were Sa ugtP lethal -5.7 and RN4220 kill -1.4.

High-throughput results from PubChem BioAssay.
